IL1B secr inh: inflammasome signaling inhibition, IL-1 beta readout. THP-1 LPS/ATP IL-1B secretion, AlphaLISA, 16 h; stronger effect = lower value. AID 743279. activity change, % at 57.5 µM. 4.7% of 360,000 active; in the data active = activity change below about -50%; inconclusive = mostly about -30% to -49%; also: % is scaled to controls: 0 for no effect and ±100 for the full control effect
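THP-1 cells pretreated 1 hr with compounds (up to 57.5 uM final), then stimulated with LPS (250 ng/mL final) plus ATP (1.25 mM final); secreted IL-1B measured by AlphaLISA after 16 hr, decreased signal indicating inhibition.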
D3 antag: D3 dopamine receptor (human) antagonism; P35462; D3R cells, DiscoveRx beta-arrestin luminescence, antagonist mode; stronger effect = lower value; max response, negative = inhibition, %; 2.5% of 360,000 active; in the data active = max response below about -50%; inconclusive = no clear call, values can overlap the other calls; also: % is scaled to controls: 0 for no effect and ±100 for the full control effect
Target sequence (P35462 whole entry, looked up): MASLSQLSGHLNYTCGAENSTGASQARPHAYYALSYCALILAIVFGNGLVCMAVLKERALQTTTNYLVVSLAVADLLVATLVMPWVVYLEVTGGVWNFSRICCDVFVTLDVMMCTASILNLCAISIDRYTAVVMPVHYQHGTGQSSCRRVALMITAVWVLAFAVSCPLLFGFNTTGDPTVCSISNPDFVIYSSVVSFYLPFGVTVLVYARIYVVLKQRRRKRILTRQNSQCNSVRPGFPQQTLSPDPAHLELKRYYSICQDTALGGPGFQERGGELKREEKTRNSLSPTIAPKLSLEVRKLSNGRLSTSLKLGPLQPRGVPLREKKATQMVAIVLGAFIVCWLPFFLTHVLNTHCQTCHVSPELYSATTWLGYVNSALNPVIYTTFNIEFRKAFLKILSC
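Cells expressing the human receptor were seeded at 1500 cells/well, incubated overnight at 37 degrees C in 5% CO2, then exposed to library compounds with dopamine controls for 90 minutes at 37 degrees C before luminescent detection.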
D3 ag: activates the human D3 dopamine receptor; P35462; 0.58% of 410,000 active; max activation, %; D3R DiscoveRx beta-arrestin cells, luminescence, 90 min; in the data active = max activation above about 30%; also: 0% is about no effect
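Cells at 1500/well, incubated overnight, then treated with pinned compounds (dopamine as control) for 90 min at 37 degrees C. DiscoveRx reagent added for 30 - 60 minutes at room temperature; luminescence read.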
ClpP mod: qHTS Assay for Activators of ClpP; purified B. subtilis ClpP, FRET peptide cleavage, 20 min; Potency, µM (titrated, usually from 57.5 µM), for the others: at the top dose activity change, negative = active; 1.9% of 340,000 active; AID 651965, 2013; active = well fitted falling curve with a large enough effect; inconclusive = small, poorly fitted or top-dose-only effect; inactive = no such curve, though single readings can be large or run the other way; also: potency is read from the fitted curve at half-maximal effect; the source files actives as falling curves though it sought activators and does not explain the sign; nearly all actives have a fitted effect of over 65% in size
Target sequence (P80244 whole entry, looked up): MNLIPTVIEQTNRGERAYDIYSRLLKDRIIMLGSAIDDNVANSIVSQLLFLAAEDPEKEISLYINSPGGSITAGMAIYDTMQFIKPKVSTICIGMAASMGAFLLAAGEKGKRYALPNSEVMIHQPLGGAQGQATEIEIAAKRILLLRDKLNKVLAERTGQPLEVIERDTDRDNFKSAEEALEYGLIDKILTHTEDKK
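Buffer: 100 mM Tris/HCl pH8, 100 mM KCl, 0.05% low protease BSA, 2.5% glycerol, 0.01% Tween-20. ClpP 10 microg/mL final; 20 min RT; delta FRET normalized to ADEP and DMSO controls.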
DT40 TDP1 CPT: growth inhibition of DT40 Tdp1-/-;hTDP1 cells with camptothecin (screen for TDP1 inhibitors); chicken DT40 Tdp1-/-;hTDP1 cells + 20 nM CPT, ATP luminescence, 48 h; Potency, µM (doses to about 46.2 µM), for the others: top-dose activity change, negative = growth inhibition, usual class: inhibitors; 12% of 420,000 active; AID 686979; also: potency is read from the fitted curve at half-maximal effect; % is scaled to controls: 0 for no effect and ±100 for the full control effect; nearly all actives have a fitted effect of over 55% in size
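Chicken DT40 Tdp1-/- cells complemented with human TDP1, 400 cells/well, exposed to compounds plus 20 nM camptothecin for at least 48 h at 37 C; viability read as ATP content by CellTiter-Glo luminescence.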
TDP1 cell noCPT: qHTS for Inhibitors of human tyrosyl-DNA phosphodiesterase 1 (TDP1): qHTS in cells in absence of CPT; 15% of 420,000 active; DT40 Tdp1-/- hTDP1 cells, no CPT, ATP luminescence, 48 h; Potency, µM (series often up to 46.2 µM), without a hit: top-dose activity change, negative = growth inhibition, actives largely listed as inhibitors; also: potency is read from the fitted curve at half-maximal effect; % is scaled to controls: 0 for no effect and ±100 for the full control effect; nearly all actives have a fitted effect of over 55% in size
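Camptothecin absent (DMSO only). Human TDP1-complemented DT40 knockout cells, 400 cells/well, 37 °C for minimum 48 hr; ATP measured via CellTiter-Glo, 30 min dark incubation, luminescence.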
Starred values were filed as active, the others as inactive; ? = inconclusive; · = not tested or not shown; [ ] = another dose, or the depositor's remark. In the library only some 21% were active in any assay of this set; here they are far more common. Unless noted, calls follow the shape of the dose curve; as a rule, active = well fitted inhibition curve with a large enough effect; inconclusive = small, poorly fitted or top-dose-only effect; inactive = flat fitted curve, though single readings scatter.

SMILES | IL1B secr inh | D3 antag | D3 ag | ClpP mod | DT40 TDP1 CPT | TDP1 cell noCPT
O=C(CN1c2cccc3cccc(c23)S1(=O)=O)N1CCN(c2ccc(F)cc2)CC1 | ? | -3 | 4 | -13% | -26% | -16%
CCN(CC)c1ccc(C(=O)OCC(=O)NC2CCCCC2C)cc1 (stereo not drawn) | 33 | 12 | 0 | 29% | 21µM* | 15µM*
Cc1cc(I)ccc1Nc1nc(NCCN2CCOCC2)nc(N2CCOCC2)n1 | · | · | · | 0% | 3.2µM* | 5.6µM*
CCc1ccc(-c2cc3c(N4CCN(c5ccccc5)CC4)nccn3n2)cc1 | · | · | -2 | -4% | ? | 21µM*
CC(C)(C)c1ccc(OCCOc2ccc(C(C)(C)C)cc2NC=O)c(NC=O)c1 | ? | 30 | 5 | 3% | 21µM* | 21µM*
CCOC(=O)C1CCN(c2ncnc3c2c(-c2ccccc2)cn3-c2ccccc2)CC1 | -21 | 76 | 8 | · | ? | 23µM*
Cc1oc(C)c2c(=O)ccc3c(c12)OC(N)=C(C#N)C3c1ccccc1Cl (stereo not drawn) | ? | 14 | 1 | -4% | ? | ?
COc1ccc(NS(=O)(=O)c2cccc(C(=O)NNC(=O)c3cccc(NC(C)=O)c3)c2)cc1 | 5 | -3 | 10 | 0% | 5% | 11%
CN(C)c1cc(-c2ccc(Br)cc2)oc(=O)c1Cl | -51* | 24 | -7 | 1% | -3% | ?
COc1cccc(C(=O)Nc2ccc(N3CCN(C(=O)c4cccs4)CC3)cc2)c1 | -87* | 0 | 8 | 0% | 2.3µM* | 4.6µM*
O=C(CSc1nc2sc3c(c2c(=O)[nH]1)CCCC3)Nc1ccccc1F | · | · | 0 | -4% | ? | ?
COc1ccc(CCNC(=O)COC(=O)Cn2cnc3c2c(=O)n(C)c(=O)n3C)cc1 | 1 | 0 | -1 | 0% | 5% | 0%
COc1cccc(OCCNC(=O)c2cc(OC)c(OC)c(OC)c2)c1 | 3 | -12 | -4 | · | ? | 13µM*
C=C1C[C@@H]2C[C@@H]2CN(S(=O)(=O)c2ccc(C)cc2)[C@@H]1COCc1ccccc1 | 3 | 11 | -1 | 1% | 8.2µM* | 8.2µM*
COc1ccc(S(=O)(=O)N(C)c2ccc(OC(=O)C(C)Oc3ccc(F)cc3)cc2)cc1 (stereo not drawn) | 9 | 7 | 4 | 218% | -6% | -11%
Cc1cc(C)c(S(=O)(=O)NCC(c2cccs2)S(=O)(=O)c2ccccc2)c(C)c1 (stereo not drawn) | · | · | -14 | 5% | 1.2µM* | 4.1µM*
CC(=O)Nc1cc(C(=O)N2CCCC2)ccc1Sc1ccc(C)cc1 | 11 | 34 | 41* | -2% | ? | ?
COc1ccccc1OCC(=O)N(Cc1nc(-c2ccc(Cl)cc2)no1)C(C)C | -26 | 31 | 0 | 0% | ? | 16µM*
CCc1ccc(-n2nc3cc(C)c(NC(=O)c4cc(OC)cc(OC)c4)cc3n2)cc1 | · | · | -5 | -16% | -5% | -16%
Cc1ccc(-c2nc3c(c(=O)[nH]c(=O)n3CC(C)C)n2CC(C)C)cc1[N+](=O)[O-] | -9 | 3 | 4 | · | ? | 29µM*
C[C@H](CO)N1C[C@H](C)[C@@H](CN(C)S(=O)(=O)c2ccc(F)cc2)Oc2ccc(NC(=O)Cc3ccccc3)cc2C1=O | -8 | 17 | 1 | 2% | ? | ?
CCOc1ccccc1NC(=O)CN1C(=O)COc2ccc(S(=O)(=O)N3CCCCC3)cc21 | · | · | -5 | 1% | 21µM* | 23µM*
CCN(CC)S(=O)(=O)c1ccc(N2CCCC2)c(NS(=O)(=O)c2ccc(OC)cc2)c1 | 10 | ? | -7 | 0% | ? | 16µM*
Cc1cccc(Nc2nc(C)cc(C)n2)c1 | -4 | -23 | 0 | 1% | -5% | -12%
Cc1ccc(OCCSc2nc3ccccc3n2CC(=O)N2CCOCC2)c(C)c1 | · | · | 1 | 0% | ? | ?
SMILES | IL1B secr inh | D3 antag | D3 ag | ClpP mod | DT40 TDP1 CPT | TDP1 cell noCPT
COc1cc(/C=C2/SC(=O)N(Cc3ccccc3)C2=O)ccc1OCc1ccncc1 | ? | 0 | -4 | 5% | 16µM* | 12µM*
CN(C)S(=O)(=O)N(CC(=O)NCCSCc1cccc(Cl)c1)c1ccccc1 | · | · | 9 | 2% | ? | 23µM*
CN(C(=O)c1ccc(NC(=O)Cc2cccc(NC(=O)C3CCCN(C(=O)C4CCCCC4)C3)c2)cc1)C1CCCC1 (stereo not drawn) | 13 | 0 | -9 | -1% | 21µM* | ?
O=C(CCn1c(=O)oc2ccccc21)N(Cc1ccccc1)c1ccccc1 | -18 | 15 | 2 | 0% | ? | ?
O=C(NC(Sc1ccc(Cl)cc1)C(=O)O)c1ccccc1 (stereo not drawn) | -2 | 13 | 2 | -1% | 21µM* | ?
COc1ccc(-c2cc(OC(=O)c3cccc(C)c3)c3c(C)oc(C)c3c(=O)c2)cc1 | · | · | 5 | -4% | ? | ?
O=C(Nc1ccccc1Cl)c1c(F)c(F)c(F)c(F)c1F | ? | -62* | -5 | 1% | -11% | -18%
CCOCc1ccccc1Nc1ncnc2onc(-c3ccc(Cl)cc3)c12 | · | · | 2 | -5% | 0% | ?
O=C(CC1C(=O)N(c2ccccc2)C(=O)N1Cc1ccc(F)cc1)Nc1cccc(F)c1 (stereo not drawn) | · | · | -2 | -2% | ? | 23µM*
COc1ccccc1N1CCN(C(=O)c2ccncc2)CC1 | 16 | 2 | 0 | 1% | -9% | ?
O=[N+]([O-])c1ccc(N/N=C/c2c[nH]c3ccccc23)c(S(=O)(=O)Nc2ccc(Cl)cc2)c1 | -7 | ? | -15 | -2% | ? | 23µM*
Oc1ccc(Br)cc1-c1nc2cnccn2c1NC1CCCCC1 | -70* | -11 | -21 | 0% | -19% | -25%
CCOc1cccc(C(=O)N(Cc2ccc(F)cc2)C2CCS(=O)(=O)C2)c1 (stereo not drawn) | 9 | 22 | 38* | 1% | 3% | -3%
NC(=O)NC(Cc1ccccc1)C(=O)NNC(=O)COc1ccccc1Cl (stereo not drawn) | 22 | 20 | 21 | · | 2% | -8%
O=C1CNC(=S)N1CCc1ccc(O)c(O)c1 | 36 | 1 | 14 | · | ? | ?
CCCS(=O)(=O)N1CCN(Cc2c[nH]c3ccccc23)CC1 | 17 | -16 | -5 | · | ? | ?

Screens (PubChem)
